# SW480 rerep: DNA re-replication induction in SW480 cells; 1.8% of 340,000 active; Potency, µM (doses to about 46.1 µM), inactives show at the highest dose re-replication activation, actives largely listed as activators; SW480 DNA re-replication, Hoechst DNA content imaging, 48 h; also: % of control where 0% means no effect; nearly all actives have a fitted effect of over 55% in size
#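 Image-based DNA-content assay: after two days of treatment, nuclei were labelled with the DNA dye Hoechst and imaged, and hits were compounds raising the count of nuclei showing high fluorescence intensity.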
# KB-3-1 cytotox: KB-3-1 parental cell cytotoxicity. 1.4% of 400,000 active. Potency, µM (doses to about 46.1 µM), actives largely listed as cytotoxic. AID 1347075. KB-3-1 viability, CellTiter-Glo ATP luminescence, 72 h; also: % is scaled to controls: 0 for no effect and ±100 for the full control effect; nearly all actives have a fitted effect of over 60% in size
#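 Using CellTiter-Glo luminescence, growth of non-resistant KB-3-1 adenocarcinoma cells is assessed 72 h after pin-tool compound addition at 37 °C. Normalized responses across the concentration series yield fitted curves.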
# KB-V1 MDR tox: kills drug-selected multidrug resistant KB-V1 cells. KB-V1 MDR cells viability, CellTiter-Glo, 72 h. Potency, µM (series often up to 46.1 µM), usual class: cytotoxic. 3.4% of 400,000 active; also: % is scaled to controls: 0 for no effect and ±100 for the full control effect; nearly all actives have a fitted effect of over 60% in size
#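 Drug-selected KB-V1 cells, grown in DMEM lacking phenol red with 10% FBS, receive compound titrations; after three days at 37 degrees C, surviving cell ATP is quantified by CellTiter-Glo luminescence and responses normalized and curve-fitted.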
# MCF10A rerep: induces DNA re-replication in MCF 10a normal breast cells. AID 624296. 2.9% of 350,000 active. MCF 10A DNA re-replication, Hoechst nuclear intensity, 48 h. Potency, µM (titrated, usually from 46.1 µM), inactives show at the top dose activity, positive = re-replication, hits mostly activators; also: % of control where 0% means no effect; nearly all actives have a fitted effect of over 50% in size
# PINK1 expr mod: changes PINK1 expression | AID 624263 | Potency, µM (doses to about 76.6 µM), for inactives: at the top dose activation (PINK1 increase), most hits filed as activators | 0.2% of 410,000 active | PINK1 immunofluorescence, high-content cytometry, 24 h; active = well fitted activation curve with a large enough effect; inconclusive = small, poorly fitted or top-dose-only effect; cell line not stated here; also: % of control where 0% means no effect; nearly all actives have a fitted effect of over 65% in size
#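 Compound titrations (5 concentrations, 24 h) on a stable cell line; DMSO and CCCP controls. Endpoint: fixed-cell PINK1 immunofluorescence with mitochondrial, cell and nuclear markers, scanned by microplate cytometer.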
# Active calls of the source: *; i = inactive; ? = inconclusive; nt = no result shown; [ ] = remark or other dose. Most compounds without a hit are left out; they make up all but 6.7% or so of the library. Unless noted, calls follow the shape of the dose curve; as a rule, active = well fitted curve in the direction sought with a large enough effect; inconclusive = small, poorly fitted or top-dose-only effect, or another doubt; inactive = no such curve, though single readings can be large; an effect the other way counts as inactive or inconclusive. Potency is read from the fitted curve at half-maximal effect.
SMILES,SW480 rerep,KB-3-1 cytotox,KB-V1 MDR tox,MCF10A rerep,PINK1 expr mod
Cc1c(C(=O)O)sc2nc(/C=C/c3ccccc3OC(F)F)[nH]c(=O)c12,23µM*,i,i,26µM*,2%
CC1=C(C#N)C(c2ccccc2)C2=C(N1)c1ccccc1C2=O (configuration not stated),8.2µM*,2.1µM*,3.3µM*,1.5µM*,4%
Cc1ccc(-c2c(C(=O)Nc3ccccc3F)oc(=O)c3ccccc23)cc1,nt,i,i,nt,0%
NS(=O)(=O)c1ccc(N2N=C(c3ccccc3)CC2c2ccc(F)cc2)cc1 (configuration not stated),21µM*,i,?,21µM*,-3%
COc1cc(OC)c(/C=C/c2cc3c4ccccc4ccc3[n+](C)c2)c(OC)c1,nt,8.2µM*,i,nt,3%
O=C(NS(=O)(=O)N1CCOCC1)C1=C(N2CCCC2)COC1=O,12%[9.22 µM],i,i,5%,2%
CN(C)c1cccc(C(=O)Nc2nc3ccc(S(=O)(=O)N4CCCC4)cc3s2)c1,nt,10µM*,21µM*,nt,2%
Cc1cccc(NC(=O)N2CC(=O)Nc3sc4c(c3C2c2ccccc2)CCCC4)c1C (configuration not stated),nt,?,?,nt,2%
CCN(CC)c1ncnc2c1ncn2[C@H]1CN(Cc2ccc3c(c2)OCO3)C[C@@H](CO)O1,nt,i,i,nt,1%
Nc1nc2ccccc2n1S(=O)(=O)c1ccc(Cl)cc1,nt,i,i,nt,8%
CCCSc1ncc(Cl)c(C(=O)Nc2sc3c(c2C(N)=O)CCCC3)n1,nt,i,i,nt,8.9µM*
CCOC(=O)Cn1nc(C)cc1NC(=O)c1cc(OC)c(OC)c(OC)c1,-2%,i,i,23µM*,3%
Cc1cccc(C(O)c2ncc(-c3ccc(C(F)(F)F)cc3)[nH]2)c1C (configuration not stated),nt,i,i,nt,15%
Cc1oc(-c2cccc(Cl)c2)nc1CN1CCCC(C(=O)NCc2ccc(F)cc2)C1 (configuration not stated),nt,i,i,nt,0%
CC(=O)NC(c1cc(Cl)c2cccnc2c1O)C1CC1 (configuration not stated),1.3µM*,i,16µM*,?,6%
CCN(CC)S(=O)(=O)c1ccc2c(c1)N(CC(=O)Nc1ccccc1F)C(=O)C1CCCN21 (configuration not stated),nt,nt,nt,nt,-1%
CCN(CC)C(=O)[C@H]1C[C@H](CC(=O)NCCCN(C)C)C(=O)N2CCc3c([nH]c4ccc(Cl)cc34)[C@]12C,7%,i,i,?,5%
COc1cc2c(cc1OC)C1(CCCC1)CNC2c1ccc([N+](=O)[O-])cc1 (configuration not stated),23µM*,i,i,-33%,-1%
CCC(c1nnnn1C(C)(C)C)N1CCN(c2cc(Cl)ccc2C)CC1 (configuration not stated),?,i,i,13µM*,3%
COc1ccc(Cc2ccc(OC)c(N)c2)cc1N,?,i,i,?,1%[38.3 µM]
Cc1ccc(NC(=O)CN2C(=O)COc3ccc(S(=O)(=O)NC4CCCC4)cc32)cc1Cl,nt,i,i,nt,6%
Cn1cnc2c(NCc3ccccc3)nc(Cl)nc21,nt,i,i,nt,1%
C[C@@H]1CN([C@H](C)CO)C(=O)c2cccc(NC(=O)NC3CCCCC3)c2O[C@@H]1CN(C)C(=O)Nc1ccc(C(F)(F)F)cc1,?,?,i,?,6%
CC1CCN(S(=O)(=O)c2ccc(NC(=O)[C@@H]3CCCN3C(=O)c3cccs3)cc2)CC1,10%,i,21µM*,12%,1%
Fc1ccccc1/C=N/NC(=S)Nc1ccc(Cl)cc1Cl,3.3µM*,8.2µM*,1.5µM*,?,21%
Cc1ccc(C(=O)Nc2nnc(SCC(=O)N3CCCc4ccccc43)s2)cc1,4%,i,23µM*,?,2%
Cc1cc(OCCCN2CCC(C(O)(c3ccccc3)c3ccccc3)CC2)ccc1Br,nt,?,21µM*,nt,-1%
Cc1ccc(F)cc1NC(=O)COC(=O)COc1ccc(C#N)cc1,-8%,i,i,-18%,-3%

# Screening results as filed in PubChem BioAssay.
